Measured values published in PubChem BioAssay (NCATS).
Values joined by “and” are separate entries in the source; they are usually repeats but may differ in a detail not shown here. Equal values may be shown once. Results filed as inconclusive are left out. Active and inactive are the calls of the source. The call rests on the fitted dose curve.

Assay: qHTS Assay for Lipid Storage Modulators (AID 1519); on activity change, negative = inhibition: on the % scale 0 is the no-effect control and ±100 the full control effect
Conditions: Drosophila S3 cells, BODIPY lipid droplet/cell ratio, laser cytometry, cells loaded with oleic acid
Source text: NIH Molecular Libraries Probe Production Centers Network [MLPCN]
NIH Chemical Genomics Center [NCGC]
Assay Submitter (PI): Beller, Mathias; Max-Planck-Institut fur Biophysikalische Chemie
NCGC Assay Overview: Storing lipids as a reservoir for energy or the anabolism of elementary metabolites is a common feature of probably all cells and is conserved from bacteria to humans. The universal cellular lipid storage organelle is the so-called lipid storage droplet (LD). Although ubiquitous, LDs share a simple structure composed of a hydrophobic core that harbors the storage lipids, which is shielded by a droplet-specific phospholipid monolayer to which proteins are attached. The current model of LD biogenesis involves an incorporation of the lipid core into the membrane leaflets of the endoplasmic reticulum (ER) followed by a subsequent budding-like maturation of a LD, which ultimately pinches off. Once released, LD volume can increase by localized lipogenesis or fusion of existing droplets. Storage lipids are re-mobilized enzymatically by lipase activity. Lipase regulation in the adipocyte is heavily studied and involves multiple components including catecholamine signaling, the LD-associated proteins Perilipin and comparative gene identification-58 (CGI-58) and at least two lipases named hormone sensitive lipase (HSL) and adipocyte triglyceride lipase (ATGL). LD regulation outside of the adipocyte is poorly understood and only few components are known. However, there is an urgent need to learn more about ectopic fat depots as mislocalized storage of lipids, for example in the liver or muscle, is an eminent health problem associated with insulin resistance or the metabolic syndrome. We developed a laser-scanning cytometer assay to enable 1,536-well screening and combined the results of the small molecules screen with an RNAi database based on lipid storage.
NCGC Assay Protocol Summary:
We dispensed 4 uL of cells at 1.25 x 10^6 cells/mL into LoBase Aurora COC 1,536-well plates (black walled, clear bottom) with a bottle-valve solenoid-based dispenser (Aurora) to obtain 5,000 cells/well. Triacsin C (Sigma-Aldrich T-4540), an inhibitor of long-chain fatty acyl CoA synthetase that blocks synthesis of triglycerides, was used as a positive control for lipid under-storage. A total of 23 nL of compound solution of different concentrations were transferred to the assay plates using a Kalypsys pin tool equipped with a 1,536-pin array containing 10-nL slotted pins (FP1S10, 0.457-mm diameter, 50.8 mm long; V&P Scientific). One microliter of oleic acid (400 uM) was added, and the plate was lidded with stainless steel rubber gasket lined lids containing pinholes. […] Fluorescence was detected by excitation of the fluorophores with a 488-nm laser on an Acumen Explorer (TTP Lab Tech). The total intensity in channel 1 (500-530 nm) reflected lipid droplet accumulation. […] The ratio of the total intensity in PMT channel 1 over total intensity of channel 3 was also calculated. Percent activity was computed relative to an internal control (100% inhibited lipid droplet deposition due to the presence of 20 uM Triacsin C), which was added to 32 wells/plate.

[1] = measured here: cell count channel max response
[2] = measured here: lipid channel max response

Compound | activity change, negative = inhibition (at 25.7 µM (top of the series)) | activity change, negative = inhibition (at 57.5 µM (top of the series)) | max response [1] | max response [2]
Cn1c(=O)c2c(ncn2CCO)n(C)c1=O | -0.0249% (inactive) | 6.15% (inactive) | 7.29% and 18.9% | 6.36% and 16.1%
O=C(Cn1ccnc1[N+](=O)[O-])NCCO | -0.0007% (inactive) | 2.99% (inactive) | -9.52% and 14.9% | -8.62% and 19.4%
CCc1cccc(CC)c1NC(=O)CN(CC(=O)O)CC(=O)O | 1.96% (inactive) |  | -4.83% | -3.06%
CCCCC1(COC(=O)CCC(=O)O)C(=O)N(c2ccccc2)N(c2ccccc2)C1=O | -3.4% (inactive) | 5.77% (inactive) | -9.42% and 23.5% | -12.6% and 36.6%
Cc1cc(C)nc(NS(=O)(=O)c2ccc(N)cc2)n1 | 1% (inactive) | 8.29% (inactive) | -2.08% and -9.55% | -2.98% and 1.72%
CCN(CC)CCOC(=O)C(c1ccccc1)c1ccccc1 | -0.714% (inactive) | -3.74% (inactive) | -10.9% and -9.85% | -13.6% and -9.37%
CC[N+](C)(CC)CCOC(=O)C1c2ccccc2Oc2ccccc21 | -1.37% (inactive) |  | -9.32% | -11.4%
CC(=O)SC[C@@H](Cc1ccccc1)C(=O)NCC(=O)OCc1ccccc1 | -7.97% (inactive) |  | -8.69% | -18.1%
CCOC(N)=O |  | 5.36% (inactive) | 18.8% | 25.8%
C[n+]1ccccc1/C=N/O |  | 6.44% (inactive) | 15.5% | 23.8%
NC(=O)NC1NC(=O)NC1=O (stereo unspecified) |  | 4.87% (inactive) | 2.56% | 9.47%
CC1CCc2cc(F)cc3c(=O)c(C(=O)O)cn1c23 (stereo unspecified) |  | 6.51% (inactive) | 18.4% | 28.6%
